Assay results reported in PubChem BioAssay.
The source made the active and inactive calls. The rule behind the calls is not given here.

Target: Pantothenate synthetase (Mycobacterium tuberculosis (strain ATCC 25618 / H37Rv)) (UniProt P9WIL5)
Test: Coupled enzyme confirmation of inhibitors against recombinant Mtb PanC (AID 375);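 note: 0% = full reaction with vehicle and 100% = no enzyme background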
Settings: coupled enzyme assay; at 10 µM, stronger effect = higher value

Pantothenate synthetase (Mycobacterium tuberculosis (strain ATCC 25618 / H37Rv)), sequence (P9WIL5 whole entry, looked up): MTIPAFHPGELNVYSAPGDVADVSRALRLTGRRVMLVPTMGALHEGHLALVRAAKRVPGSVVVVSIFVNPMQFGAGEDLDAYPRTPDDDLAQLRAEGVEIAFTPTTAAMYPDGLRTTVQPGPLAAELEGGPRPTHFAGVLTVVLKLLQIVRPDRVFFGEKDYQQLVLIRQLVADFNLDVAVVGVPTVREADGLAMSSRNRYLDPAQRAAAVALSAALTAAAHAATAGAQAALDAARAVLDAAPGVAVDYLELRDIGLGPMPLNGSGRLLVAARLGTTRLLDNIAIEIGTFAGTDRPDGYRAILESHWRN

| Compound | inhibition |
| --- | --- |
| CCn1c(=O)n(CC(=O)NCc2ccccc2OC)c(=O)c2ccccc21 | 12% (inactive) |
| COc1ccc(C(=O)N2CCN(C(=O)c3ccco3)CC2)cc1OC | 4% (inactive) |
| CC(=O)N1CCc2cc(S(=O)(=O)CCC(=O)N3CCN(C(=O)c4ccco4)CC3)ccc21 | 6% (inactive) |
| Cc1noc(NS(=O)(=O)c2ccc(N)cc2)c1C | 0% (inactive) |
| CN1CC[n+]2cnc3ccccc3c21 | 1% (inactive) |
| O=C(NCc1nc2ccccc2[nH]1)c1ccco1 | 0% (inactive) |
| Cn1c(COc2ccccc2)nnc1SCC(=O)Nc1ccc(N2CCOCC2)c(Cl)c1 | 6% (inactive) |
| CCN(CC)C(=O)c1ccc(CS(=O)(=O)c2ccc(OC)cc2)o1 | 1% (inactive) |
| COc1ccccc1Nc1nc2ccccc2[nH]1 | 0% (inactive) |
| O=C(Nc1cccc2ccccc12)c1ccc(Br)o1 | 0% (inactive) |
| COc1ccc(OC)c(C(=O)c2coc3ccc(O)c(CN4CCOCC4)c23)c1 | 0% (inactive) |
| COc1ccc(CCNc2oc(COc3ccccc3Cl)nc2C#N)cc1OC | 3% (inactive) |
| CCSc1nc(O)c(CC)c(=O)n1C(C)CC (stereo not given) | 3% (inactive) |
| O=c1cc(C(F)F)oc2c1ccc1ccccc12 | 0% (inactive) |
| COc1ccc(-c2noc(CSc3nc(N)c(-c4ccccc4)c(=O)[nH]3)n2)cc1OC | 9% (inactive) |
| Nc1nc(CN2CCN(Cc3ccc4c(c3)OCO4)CC2)nc(Nc2ccccc2)n1 | 0% (inactive) |
| CCOC(=O)c1c(-c2cccs2)csc1NC(=O)CCCC(=O)O | 0% (inactive) |
| CC1=C(C(=O)OC2CCCCCC2)C(c2ccc(C)o2)C2=C(CCCC2=O)N1 (stereo not given) | 0% (inactive) |
| Cc1ccc(OCC(O)Cn2c(NCCc3ccccc3)nc3c2c(=O)[nH]c(=O)n3C)cc1 (stereo not given) | 0% (inactive) |
| c1ccc(Cn2nnnc2C(c2ccccn2)N2CCOCC2)cc1 (stereo not given) | 0% (inactive) |

| Compound | inhibition |
| --- | --- |
| OCc1nc(CO)n(Cc2ccccc2)n1 | 0% (inactive) |
| COc1ccc(C(=O)N2CCCc3ccccc32)cc1 | 0% (inactive) |
| CC1CCc2nn(CC(=O)Nc3ccc(F)cc3F)cc2C1 (stereo not given) | 5% (inactive) |
| CCc1nnc(NC(=O)C2CCCN2S(=O)(=O)c2ccc(C)cc2)s1 (stereo not given) | 2% (inactive) |
| COCc1nnc(NC(=O)CCCOc2ccccc2)s1 | 0% (inactive) |
| Cc1ccccc1-c1nc(CS(=O)(=O)CC(=O)NCc2ccc3c(c2)OCO3)c(C)o1 | 6% (inactive) |
| CCN(CC(=O)Nc1ccc(S(N)(=O)=O)cc1)S(=O)(=O)c1cc(C)ccc1OC | 6% (inactive) |
| CCOc1cc(NC(=O)c2ccco2)c(OCC)cc1NC(=O)Cc1cccc(OC)c1 | 8% (inactive) |
| COc1ccc(NC(=O)CSc2nc3c(c(=O)n2-c2ccc(F)cc2)SCC3)cc1 | 0% (inactive) |
| Cc1ccc(C)c(CSc2nnc(CCN)o2)c1 | 0% (inactive) |
| Cc1ccc(C)c(C(=O)CC2(O)C(=O)N(C)c3ccccc32)c1 (stereo not given) | 0% (inactive) |
| CCN1CCN(c2nc3c(c(=O)[nH]c(=O)n3C)n2CCSc2nc3ccccc3s2)CC1 | 3% (inactive) |
| Cn1cccc1Cc1nnc(SCC(=O)Nc2ccccc2F)n1-c1ccc(F)cc1 | 0% (inactive) |
| CCOc1ccccc1CN1C(=O)c2ccccc2C1C(=O)NCC1CCCO1 (stereo not given) | 11% (inactive) |
| Cc1ccc(S(=O)(=O)N2CCCN(S(=O)(=O)C3CCS(=O)(=O)C3)CC2)cc1 (stereo not given) | 2% (inactive) |
| Cc1ccc(CN2C(=O)CCC2C(=O)NC2CCCC2)cc1 (stereo not given) | 0% (inactive) |
| CCc1nc(C)c(-c2ccccc2)c(=O)[nH]1 | 6% (inactive) |
| COC(=O)Nc1ccccc1C(=O)N1CCCCC1 | 0% (inactive) |
| CCOC(=O)C1CCN(C(=O)Nc2ccc(Cl)cc2Cl)CC1 | 0% (inactive) |
| COc1ccc(-n2c(COc3cccc(C)c3)nnc2SCC(=O)NCc2ccco2)cc1 | 5% (inactive) |
